# Data reported in PubChem BioAssay (NCI).
# This is part of a sample that, as a whole, favours compounds with a hit. Of some 79,000 tested, about 15% had one in any assay. Values without a mark were called inactive. The source made the active and inactive calls. Cut-off read from the data, not from the text of the source: active = growth inhibition above about 70%; inactive = the rest.
# How the values were obtained:
# [1] = NCI Yeast Anticancer Drug Screen. Data for the wt2 strain (AID 169);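 note: 0% = growth of vehicle-treated yeast cultures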; details: S. cerevisiae wt2 strain growth inhibition, active compounds read high
# Method in brief: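 Yeast cells were exposed to test compounds, and growth inhibition was measured relative to vehicle-treated controls.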
# [2] = NCI Yeast Anticancer Drug Screen. Data for the mlh1 strain (AID 171);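 note: 0% = growth of vehicle-treated control cultures of the same strain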; details: S. cerevisiae mlh1 strain growth inhibition, active compounds read high
# Method in brief: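 Yeast carrying a defined genetic alteration in DNA damage repair or cell cycle control were exposed to test compounds. Growth inhibition was measured relative to vehicle-treated controls.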
# [3] = NCI Yeast Anticancer Drug Screen. Data for the sgs1 strain (AID 173);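 note: 0% = growth of vehicle-only control cultures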; details: S. cerevisiae sgs1 mutant, active compounds read high
# Method in brief: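 Yeast mutant strains carrying defined defects in DNA damage repair or cell cycle control were exposed to test compounds. Growth inhibition was scored against vehicle-treated controls.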
# [4] = NCI Yeast Anticancer Drug Screen. Data for the mlh1 rad18 strain (AID 175); details: S. cerevisiae mlh1 rad18 strain growth inhibition, active compounds read high
# Method in brief: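 Growth inhibition of the yeast strain was measured after compound exposure and expressed relative to vehicle-treated controls. The strain carries defined defects in DNA damage repair.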
# [5] = NCI Yeast Anticancer Drug Screen. Data for the rad18 strain (AID 177); details: S. cerevisiae rad18 mutant growth inhibition, active compounds read high
# Method in brief: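 Yeast carrying a defined DNA damage repair alteration were exposed to compounds. Growth inhibition was expressed relative to vehicle-treated controls.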
# [6] = NCI Yeast Anticancer Drug Screen. Data for the rad52 strain (AID 147);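 note: 0% = growth of vehicle-treated control cultures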; details: S. cerevisiae rad52 mutant growth inhibition, active compounds read high
# Method in brief: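 Yeast strain carrying a DNA damage repair alteration was exposed to test compounds. Growth inhibition was measured relative to vehicle-treated controls.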
# [7] = NCI Yeast Anticancer Drug Screen. Data for the wt1 strain (AID 149);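 note: 0% = growth of vehicle-treated wt1 cultures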; details: S. cerevisiae wt1 strain (SPY 50644) growth inhibition, active compounds read high
# Method in brief: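 wt1 strain grown with compound or vehicle; inhibition taken from the growth difference.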
# [8] = NCI Yeast Anticancer Drug Screen. Data for the rad50EPP+ strain (AID 151);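 note: 0% = growth of vehicle-treated control cultures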; details: S. cerevisiae rad50 mutant strain, active compounds read high
# Method in brief: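 Yeast strain carrying rad50 alteration (rad50EPP+) exposed to compounds; growth inhibition measured relative to vehicle-treated controls.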
# [9] = NCI Yeast Anticancer Drug Screen. Data for the mgt1 strain (AID 153); details: S. cerevisiae mgt1 mutant growth inhibition, active compounds read high
# Method in brief: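 Yeast mgt1 strain (DNA repair/cell-cycle alteration panel) exposed to compounds; growth inhibition measured relative to vehicle-treated controls.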
# [10] = NCI Yeast Anticancer Drug Screen. Data for the rad50 strain (AID 155);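 note: 0% = growth of vehicle-only cultures of the same strain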; details: S. cerevisiae rad50 strain growth inhibition, active compounds read high
# Method in brief: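 DNA repair mutant yeast, compound exposure, growth read-out; inhibition is taken relative to vehicle.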
# [11] = NCI Yeast Anticancer Drug Screen. Data for the mec2-1 strain (AID 157); details: S. cerevisiae mec2-1 strain, active compounds read high
# Method in brief: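 mec2-1 yeast strain, carrying an alteration in DNA damage repair or cell cycle control, was exposed to compounds; growth inhibition was measured relative to vehicle-treated controls.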
# [12] = NCI Yeast Anticancer Drug Screen. Data for the rad14 strain (AID 159);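 note: 0% = growth of vehicle-treated control cultures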; details: S. cerevisiae rad14 strain growth inhibition, active compounds read high
# Method in brief: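 DNA repair-defective yeast, compound-exposed; % growth inhibition derived by comparison with vehicle-treated controls.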
# [13] = NCI Yeast Anticancer Drug Screen. Data for the sgs1 mgt1 strain (AID 161);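 note: 0% = growth of cultures given vehicle only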; details: S. cerevisiae sgs1 mgt1 strain, active compounds read high
# Method in brief: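 Percent growth inhibition was derived by comparing compound-exposed mutant yeast with vehicle-exposed cultures. The strain carries alterations in DNA damage repair.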
# [14] = NCI Yeast Anticancer Drug Screen. Data for the CLN2oe strain (AID 163);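 note: 0% = growth of vehicle-only control cultures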; details: S. cerevisiae CLN2oe strain, active compounds read high
# Method in brief: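 Yeast cells carrying a defined cell-cycle control alteration were exposed to test compounds. Growth inhibition was scored against vehicle-treated control cultures.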
# [15] = NCI Yeast Anticancer Drug Screen. Data for the cln2 rad14 strain (AID 165);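 note: 0% = growth equal to vehicle treated cultures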; details: S. cerevisiae cln2 rad14 strain, active compounds read high
# Method in brief: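 Yeast carrying cln2 and rad14 alterations (cell cycle control and DNA damage repair) were exposed to compounds. Growth inhibition was measured against vehicle-treated controls.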
# [16] = NCI Yeast Anticancer Drug Screen. Data for the bub3 strain (AID 167); details: S. cerevisiae bub3 mutant strain, active compounds read high
# Method in brief: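 In this screen, a yeast mutant lacking normal mitotic checkpoint function is challenged with compound. Relative growth versus vehicle gives the inhibition value.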
# [17] = at 5.0 µM (retest, dose inferred, filed as 0.5)
# [18] = at 50.0 µM (retest, dose inferred, filed as 5.0)
structure (smiles),measurement,setting,value
CCC(C)(c1ccc(O)c(C)c1)c1ccc(O)c(C)c1,growth inhibition,[1]; at 1.2 µM,-33%
same,growth inhibition,[1]; at 3.7 µM,-31%
same,growth inhibition,[1]; at 11.0 µM,45%
same,growth inhibition,[1]; at 33.0 µM,98% (active)
same,growth inhibition,[1]; at 100.0 µM,99% (active)
same,growth inhibition,[2]; at 1.2 µM,-45%
same,growth inhibition,[2]; at 3.7 µM,-43%
same,growth inhibition,[2]; at 11.0 µM,42%
same,growth inhibition,[2]; at 33.0 µM,91% (active)
same,growth inhibition,[2]; at 100.0 µM,98% (active)
same,growth inhibition,[3]; at 1.2 µM,-32%
same,growth inhibition,[3]; at 3.7 µM,-25%
same,growth inhibition,[3]; at 11.0 µM,39%
same,growth inhibition,[3]; at 33.0 µM,97% (active)
same,growth inhibition,[3]; at 100.0 µM,98% (active)
same,growth inhibition,[4]; [17],30%
same,growth inhibition,[4]; [18],91% (active)
same,growth inhibition,[4]; at 50.0 µM,92.2% (active)
same,growth inhibition,[5]; at 1.2 µM,-55%
same,growth inhibition,[5]; at 3.7 µM,-38%
same,growth inhibition,[5]; at 11.0 µM,30%
same,growth inhibition,[5]; at 33.0 µM,97% (active)
same,growth inhibition,[5]; at 100.0 µM,98% (active)
N#CC(=C1C=CC(=NO)C=C1)c1ccccc1,growth inhibition,[6]; at 1.2 µM,6%
same,growth inhibition,[6]; at 3.7 µM,24%
same,growth inhibition,[6]; at 11.0 µM,98% (active)
same,growth inhibition,[6]; at 33.0 µM,99% (active)
same,growth inhibition,[6]; at 100.0 µM,99% (active)
same,growth inhibition,[7]; at 1.2 µM,3%
same,growth inhibition,[7]; at 3.7 µM,13%
same,growth inhibition,[7]; at 11.0 µM,99% (active)
same,growth inhibition,[7]; at 33.0 µM,99% (active)
same,growth inhibition,[7]; at 100.0 µM,99% (active)
same,growth inhibition,[8]; at 1.2 µM,24%
same,growth inhibition,[8]; at 3.7 µM,64%
same,growth inhibition,[8]; at 11.0 µM,96% (active)
same,growth inhibition,[8]; at 33.0 µM,99% (active)
same,growth inhibition,[8]; at 100.0 µM,98% (active)
same,growth inhibition,[9]; at 1.2 µM,1%
same,growth inhibition,[9]; at 3.7 µM,24%
same,growth inhibition,[9]; at 11.0 µM,99% (active)
same,growth inhibition,[9]; at 33.0 µM,99% (active)
same,growth inhibition,[9]; at 100.0 µM,99% (active)
same,growth inhibition,[10]; at 1.2 µM,4%
same,growth inhibition,[10]; at 3.7 µM,26%
same,growth inhibition,[10]; [17],30%
same,growth inhibition,[10]; at 11.0 µM,98% (active)
same,growth inhibition,[10]; at 33.0 µM,99% (active)
same,growth inhibition,[10]; [18],99% (active)
same,growth inhibition,[10]; at 50.0 µM,99.3% (active)
same,growth inhibition,[10]; at 100.0 µM,99% (active)
same,growth inhibition,[11]; at 1.2 µM,-3%
same,growth inhibition,[11]; at 3.7 µM,14%
same,growth inhibition,[11]; [17],19%
same,growth inhibition,[11]; at 11.0 µM,99% (active)
same,growth inhibition,[11]; at 33.0 µM,99% (active)
same,growth inhibition,[11]; [18],99% (active)
same,growth inhibition,[11]; at 50.0 µM,99.5% (active)
same,growth inhibition,[11]; at 100.0 µM,99% (active)
same,growth inhibition,[12]; at 1.2 µM,5%
same,growth inhibition,[12]; at 3.7 µM,24%
same,growth inhibition,[12]; at 11.0 µM,98% (active)
same,growth inhibition,[12]; at 33.0 µM,99% (active)
same,growth inhibition,[12]; at 100.0 µM,99% (active)
same,growth inhibition,[13]; [17],35%
same,growth inhibition,[13]; [18],99% (active)
same,growth inhibition,[13]; at 50.0 µM,99.4% (active)
same,growth inhibition,[14]; at 1.2 µM,2%
same,growth inhibition,[14]; at 3.7 µM,10%
same,growth inhibition,[14]; at 11.0 µM,97% (active)
same,growth inhibition,[14]; at 33.0 µM,99% (active)
same,growth inhibition,[14]; at 100.0 µM,99% (active)
same,growth inhibition,[15]; [17],-1%
same,growth inhibition,[15]; [18],99% (active)
same,growth inhibition,[15]; at 50.0 µM,99.2% (active)
same,growth inhibition,[16]; at 1.2 µM,-21%
same,growth inhibition,[16]; at 3.7 µM,-19%
same,growth inhibition,[16]; [17],35%
same,growth inhibition,[16]; at 11.0 µM,94% (active)
same,growth inhibition,[16]; at 33.0 µM,97% (active)
same,growth inhibition,[16]; [18],99% (active)
same,growth inhibition,[16]; at 50.0 µM,99.3% (active)
same,growth inhibition,[16]; at 100.0 µM,99% (active)
same,growth inhibition,[1]; at 1.2 µM,4%
same,growth inhibition,[1]; at 3.7 µM,41%
same,growth inhibition,[1]; at 11.0 µM,99% (active)
same,growth inhibition,[1]; at 33.0 µM,99% (active)
same,growth inhibition,[1]; at 100.0 µM,99% (active)
same,growth inhibition,[2]; at 1.2 µM,3%
same,growth inhibition,[2]; at 3.7 µM,15%
same,growth inhibition,[2]; at 11.0 µM,99% (active)
same,growth inhibition,[2]; at 33.0 µM,99% (active)
same,growth inhibition,[2]; at 100.0 µM,99% (active)
same,growth inhibition,[3]; at 1.2 µM,9%
same,growth inhibition,[3]; at 3.7 µM,50%
same,growth inhibition,[3]; at 11.0 µM,99% (active)
same,growth inhibition,[3]; at 33.0 µM,99% (active)
same,growth inhibition,[3]; at 100.0 µM,99% (active)
same,growth inhibition,[4]; [17],64%
same,growth inhibition,[4]; [18],99% (active)
same,growth inhibition,[4]; at 50.0 µM,99.4% (active)
same,growth inhibition,[5]; at 1.2 µM,12%
same,growth inhibition,[5]; at 3.7 µM,43%
same,growth inhibition,[5]; at 11.0 µM,99% (active)
same,growth inhibition,[5]; at 33.0 µM,99% (active)
same,growth inhibition,[5]; at 100.0 µM,99% (active)
